# Source: PubChem BioAssay AID2417 (National Center for Advancing Translational Sciences (NCATS), 2010)
# In all, about 140,000 compounds went through this assay and about 4,300 (3.1%) were called active. Inconclusive results (about 21%) are left out.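 Rule for the calls: active = readout at or below -70, meaning at least 70% loss of cells showing the perinucleolar compartment, a nuclear body marking cancer cells; inconclusive = readout between -30 and a set limit; inactive = the rest.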 Many of the other results were omitted from the sample, so actives are more common in it than they were.
# Assay: High Content Assay for Compounds that inhibit the Assembly of the Perinucleolar Compartment;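 note: plate controls were DMSO wells for no effect and camptothecin positive control wells for full effect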
# Conditions: PC3M PTB-GFP, PNC prevalence imaging, 16 h; at 10 µM; hits give low values
# In short: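 Compounds are pinned in duplicate onto adhered PC3M cells stably expressing GFP-tagged PTB and incubated 16 h at 37 C. Cells are then fixed, nuclei stained with Hoechst, and PNC-positive cells counted.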
row,SMILES,"activity change (PNC), negative = inhibition"
1,N#C/C(=C/c1ccc(N2CCOCC2)o1)C(=O)N1CCOCC1,61.9% (inactive)
2,CCOC(=O)NC(=O)C(=CNc1cccc(OC)c1)C(=O)NC(=O)OCC,45.4% (inactive)
3,CCC(=O)Nc1c(S(=O)(=O)c2ccccc2)c2nc3ccccc3nc2n1Cc1ccccc1,8.42% (inactive)
4,COc1cc(/C=C/C(=O)OCC(=O)Nc2cccc(Oc3ccccc3)c2)ccc1O,-28.3% (inactive)
5,Cc1ccc(OCC(=O)N/N=C/c2ccncc2)cc1,28.2% (inactive)
6,O=CN1CCN(C2CC(=O)N(c3ccc4c(c3)OCO4)C2=O)CC1 (configuration not stated),-6.31% (inactive)
7,CC1Cc2ccccc2N1C(=O)CSc1nnc(-c2ccc(S(=O)(=O)N3CCCC3)cc2)n1C (configuration not stated),-4.26% (inactive)
8,CC(C)CNC(=O)COC(=O)/C=C/c1ccco1,0.199% (inactive)
9,CCOc1ccc(N2C(=O)/C(=C/c3ccc(C)o3)N(C)C2=S)cc1,15.7% (inactive)
10,Cc1[nH]c2ccccc2c1/C=N\NC(=O)Cn1nnc(-c2ccccc2)n1,40.3% (inactive)
11,CCCCN(C)c1ccc([N+](=O)[O-])cc1,22.3% (inactive)
12,Cc1cc(C)c2c(c1)cc(C)c1nnc(SCC(=O)Nc3cc(C)on3)n12,-88.4% (active)
13,CC(=O)N1c2ccccc2N(Cc2ccc([N+](=O)[O-])cc2)C(=O)C1(C)C,13.5% (inactive)
14,COc1ccc(CCNC(=O)c2ccco2)cc1,24.7% (inactive)
15,CN(C)/N=C/c1cc(Cl)cc([N+](=O)[O-])c1O,3.04% (inactive)
16,Cc1noc(COc2ccccc2OCc2onc(C)c2Cl)c1Cl,-100% (active)
17,COc1ccc(-n2nnnc2-c2nc3ccccc3s2)cc1,-8.45% (inactive)
18,Nc1cccc(CCc2nc3ccccc3[nH]2)c1,-19.2% (inactive)
19,CC(=O)Nc1ccc(OC(=O)COc2ccc(Br)cc2)cc1,36.4% (inactive)
20,CCOC1CCCCC1NS(=O)(=O)c1ccc(Cl)cc1 (configuration not stated),21.4% (inactive)
21,O=C(COc1ccccc1F)NNC(=O)c1ccc(N2CCCCC2)c([N+](=O)[O-])c1,-26.5% (inactive)

row,SMILES,"activity change (PNC), negative = inhibition"
1,COc1ccc(-c2ccc(Nc3ccc(S(=O)(=O)N4CCCC4)cc3)nn2)cc1OC,7.04% (inactive)
2,CCCCOC(=O)Cn1c(=N)n(CCN(CC)CC)c2ccccc21,33.2% (inactive)
3,O=C(c1cccnc1NCc1ccccc1)N1CCOCC1,40.9% (inactive)
4,CCC(C)(C)NC(=O)C(c1cccn1C)N(Cc1ccc(C)cc1)C(=O)Cn1nnc2ccccc21 (configuration not stated),27.9% (inactive)
5,COc1ccccc1Oc1ccc(N/C=C2/CCCC2=O)cc1,39.1% (inactive)
6,Cc1ccc(CCC(=O)Nc2ncc(Cc3cc(Cl)ccc3Cl)s2)o1,-88.9% (active)
7,CC(Sc1nnc2c(n1)C1CCC2(C)C1(C)C)C(=O)Nc1ccccc1 (configuration not stated),11.5% (inactive)
8,CC(c1ccccn1)N(CCN(C)C)C(=S)Nc1ccccc1F (configuration not stated),-111% (active)
9,COc1ccnc(Oc2ccccc2)n1,-12.4% (inactive)
10,CCOc1ccc(NC(=O)Nc2cc(C)ccc2OC)cc1,-3.12% (inactive)
11,CC(OC(=O)CNS(=O)(=O)/C=C/c1ccccc1)C(=O)Nc1ccc(S(=O)(=O)N2CCCC2)cc1 (configuration not stated),64.4% (inactive)
12,CC(Sc1nc(-c2ccccc2)cc(C(F)(F)F)n1)C(=O)Nc1ccc2c(c1)OCO2 (configuration not stated),-18% (inactive)
13,O=C(COC(=O)/C=C/c1ccc(S(=O)(=O)N2CCCCCC2)cc1)NCc1ccccc1Cl,0.0752% (inactive)
14,CCc1nc(N2CCN(c3nc(C)cc(C)n3)CC2)c2oc3ccccc3c2n1,-21.5% (inactive)
15,CC1(C)Cc2cccc(OCC(=O)N3CCN(c4ccc([N+](=O)[O-])cc4)CC3)c2O1,7.92% (inactive)
16,CC(C)CCNC(=O)c1cccnc1Sc1ccccc1,23.2% (inactive)
17,Cc1ccc(NC(=O)c2sccc2C)cc1[N+](=O)[O-],-105% (active)
18,CC(C)C[C@H](NC(=O)Nc1cccc(C(F)(F)F)c1)C(=O)O,-100% (active)
19,Cc1ccc(C(=O)N2CC(=O)Nc3ccccc32)o1,-19.5% (inactive)
20,COc1ccc(Cc2nnc(N/N=C/c3ccccc3O)[nH]c2=O)cc1OC,-84.6% (active)
21,Cc1cc(OCCN2CCCC2)ccc1C(C)C,-100% (active)

row,SMILES,"activity change (PNC), negative = inhibition"
1,COc1cc(/C=C(/NC(=O)c2ccc(Cl)cc2Cl)C(=O)O)cc(OC)c1OC,-21.4% (inactive)
2,Cc1ccc(S(=O)(=O)N(CC(=O)Nc2cccc([N+](=O)[O-])c2)Cc2ccc(Cl)cc2)cc1,34.5% (inactive)
3,Cc1cccc2cc(C#N)c(N3CCCC3)nc12,-8.64% (inactive)
4,O=C(Oc1cccc(N2C(=O)C3C4c5ccccc5C(c5ccccc54)C3C2=O)c1)c1ccco1 (configuration not stated),-97.3% (active)
5,CCOC(=O)C1CCN(c2ncnc3c2oc2ccc(Br)cc23)CC1,11.1% (inactive)
6,O=C(COC(=O)c1cc(=O)[nH]c2ccccc12)Nc1nc(-c2cccc(Br)c2)cs1,21.6% (inactive)
7,CCOC(=O)c1c(-c2cccc(C)c2)csc1NC(=O)c1c(-c2ccccc2)noc1C,-101% (active)
8,COC(=O)c1ccc(NC(=O)CSc2nnc(-c3ccncc3)n2C)cc1,-12.9% (inactive)
9,Cc1nc(SCc2ccc(F)cc2)c([N+](=O)[O-])[nH]1,17.5% (inactive)
10,Cc1cc(C)cc(NC(=S)NCCc2c[nH]c3ccccc23)c1,22.2% (inactive)
11,CCCCNc1nc2c(c(=O)[nH]c(=O)n2C)n1CCOc1ccccc1,44.9% (inactive)
12,Cc1nc2ccccc2nc(C)c1=NOCc1ccc(Cl)cc1Cl,-24.9% (inactive)
13,COc1ccc2nc(NC(=O)[C@@H]3CCCN3C(=O)c3cccs3)sc2c1,34.3% (inactive)
14,Cn1c(=O)c(Sc2ccc(Cl)cc2)c(O)c2ccccc21,-25.4% (inactive)
15,CN(c1ccccc1)S(=O)(=O)c1ccc(Cl)c(C(=O)NCCc2c[nH]c3ccccc23)c1,-83.7% (active)
16,Cc1ccc(SCC(=O)Nc2ncc(C)s2)cc1,34.4% (inactive)
17,CCCCn1c(O)c(N=NC(=O)Cn2c(C(F)(F)F)nc3ccccc32)c2ccccc21,-20% (inactive)
18,Cc1ccc(C(C[N+](=O)[O-])c2c(C)cc3ccccn23)cc1 (configuration not stated),-2.04% (inactive)
19,Cc1cc(C)nc(N2CCN(c3ncnc4c3oc3ccccc34)CC2)n1,-114% (active)
20,CC(C)(C)c1ccc(NC(=O)COC(=O)CCc2nc3ccccc3c(=O)[nH]2)cc1,-24.2% (inactive)
